Laboratory results from PubChem BioAssay AID1347170 (National Center for Advancing Translational Sciences (NCATS), 2019).
Results filed as inconclusive are left out. Values without a mark were called inactive. Calls follow the shape of the dose curve; as a rule, active = well fitted cell-killing curve with a large enough effect; inconclusive = small, poorly fitted or top-dose-only effect, or another doubt; inactive = flat fitted curve, though single readings scatter.

Assay: Vero cells viability counterscreen for qRT-PCR qHTS assay of selected Zika virus inhibitors
Conditions: CellTiter-Glo ATP luminescence, 24 h; series mostly up to 41.8 µM; activity change, negative = cytotoxicity: at the top concentration
Excerpt: Assay Submitters (PI): Avindra Nath, Ph.D., National Institute of Neurological Disorders and Stroke (NINDS), Bethesda, MD Radhakrishnan Padmanabhan, Ph.D., Georgetown University (GU), Washington D.C. Zika Virus causes congenital defects, including microcephaly and is associated with Guillain-Barre syndrome, eningoencephalitis and myelitis in infected adult. […] Using a target-based approach, we hope to establish a screening paradigm to uncover novel, cell-active NS2B-NS3 protease (Zika Virus) specific inhibitors from NCATS' collection of small molecules using qHTS. […] Four assay panel was created to identify potential Zika Virus inhibitors. Namely, (1) GU unlinked NS2B-NS3 AMC tagged protease qHTS, (2) GU unlinked NS2B-NS3 Rhodamine tagged protease qHTS, (3) NINDS linked NS2B-NS3 AMC tagged protease qHTS, (4) NINDS linked NS2B-NS3 Rhodamine tagged protease qHTS. Inhibitors of the Zika virus primary screens are confirmed using qRT-PCR secondary assays, mCherry orthogonal assay, and Vero cells viability counterscreen. Cytotoxic compounds identified in the Vero cell viability counterscreen were excluded from the list of potential Zika virus inhibitors. Early Translation Branch (ETB) National Center for Advancing Translational Sciences (NCATS), Rockville, MD National Institute of Health (NIH), Bethesda, Maryland
Vero Cell Viability Assay: Vero cell cytotoxicity was determined using a luminescent readout with CellTiter Glo reagent (Promega, Madison, WI), which is based on measuring the ATP content within cells. Briefly, 4 uL of Vero cells at 2.5 x 10^5 cells/mL in DMEM containing 4% FBS were dispensed into 1536-well solid bottom tissue treated white plate using a Multidrop Combi dispenser (Thermo Scientific). Plates were incubated at 37 degrees C, 95% humidity, and 5% CO2 overnight to allow for cell attachment. Compounds were dissolved in DMSO at different concentrations and transferred via pintool (Wako Automation), for a final concentration of 57 uM - 0.029 uM. Plates were again incubated for 24 hours, followed by a 2 uL addition of CellTiter Glo. Finally, plates were incubated for 30 minutes at 37 degrees C and 5% CO2 before being read on a ViewLux (Perkin Elmer) for luminescence.

Structure (SMILES)	activity change, negative = cytotoxicity
CN(C)[C@@H]1C(=O)C(C(N)=O)=C(O)[C@@]2(O)C(=O)C3=C(O)c4c(O)ccc(Cl)c4[C@@](C)(O)[C@H]3C[C@@H]12	-4.34%
CN(C)[C@@H]1C(=O)C(C(N)=O)=C(O)[C@@]2(O)C(=O)C3=C(O)c4c(O)cccc4[C@@](C)(O)[C@H]3C[C@@H]12	-3.72%
CCCCCOc1cc2c(cc1-c1cc(/C=C/C(=O)O)ccc1O)C(C)(C)CCC2(C)C	-8.19%
Oc1c(Cl)c(Cl)c(Cl)c(Cl)c1Cl	-6.7%
CC(=O)c1c(O)c(C)c(O)c(Cc2c(O)c3c(c(C(=O)/C=C/c4ccccc4)c2O)OC(C)(C)C=C3)c1O	7.22%
C[C@]12CC[C@@H]3c4ccc(OC(=O)N(CCCl)CCCl)cc4CC[C@H]3[C@@H]1CC[C@@H]2O	1.61%
O=C1OC(c2ccc(O)c(S(=O)(=O)O)c2)(c2ccc(O)c(S(=O)(=O)O)c2)c2c(Br)c(Br)c(Br)c(Br)c21	-4.94% [at 31.5 µM]
Cc1cc(SCc2sc(-c3ccc(C(F)(F)F)c(F)c3)nc2C)ccc1OCC(=O)O	-17.4% [at 83.7 µM]
O=C(Nc1ccc(Br)cc1)c1cc(Br)cc(Br)c1O	-2.96% [at 31.5 µM]
